# Results filed as inconclusive are left out. The source made the active and inactive calls. The calls were made as follows, unless noted: active = hit-call score of the fitted dose curve at least 0.9, where 1 is the maximum; inactive = score below 0.9.
# What was measured:
# [1] = molecular target: Oxysterols receptor LXR-alpha (Homo sapiens) (UniProt Q13133); experiment: ATG_LXRa_TRANS: Attagene TRANS-FACTORIAL HepG2 Assay for human Liver X Receptor alpha (LXRa) (AID 2282980; active = hit-call score of the fitted dose curve at least 0.9, where 1 is the maximum); conditions: HepG2 Attagene TRANS reporter, LXRa transactivation
# Chain of Oxysterols receptor LXR-alpha (Homo sapiens) (Q13133 whole entry, looked up, the tested form may be a part): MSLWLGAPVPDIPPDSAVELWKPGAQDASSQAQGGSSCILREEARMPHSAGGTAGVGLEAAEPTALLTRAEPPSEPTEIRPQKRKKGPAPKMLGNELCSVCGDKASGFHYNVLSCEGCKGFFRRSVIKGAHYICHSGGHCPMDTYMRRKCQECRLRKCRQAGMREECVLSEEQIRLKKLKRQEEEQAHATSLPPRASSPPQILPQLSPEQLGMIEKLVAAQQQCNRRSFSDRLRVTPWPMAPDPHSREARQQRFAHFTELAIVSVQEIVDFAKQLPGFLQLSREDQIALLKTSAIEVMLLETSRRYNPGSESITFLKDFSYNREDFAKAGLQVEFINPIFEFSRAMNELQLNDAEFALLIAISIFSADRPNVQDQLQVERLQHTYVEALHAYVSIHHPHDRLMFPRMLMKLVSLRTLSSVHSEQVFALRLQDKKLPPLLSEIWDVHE
# Summary of the method: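 Transfect HepG2 with GAL4-UAS multiplex reporter constructs (TRANS format, chimeric receptor-GAL4); treat 24 h; extract RNA, reverse-transcribe, PCR-amplify, FAM-label, HpaI-digest; resolve fragments by capillary electrophoresis. Upward response vs DMSO.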
# [2] = molecular target: Oxysterols receptor LXR-beta (Homo sapiens) (UniProt P55055); experiment: ATG_LXRb_TRANS: Attagene TRANS-FACTORIAL HepG2 Assay for human Liver X Receptor beta (LXRb) (AID 2282981; active = hit-call score of the fitted dose curve at least 0.9, where 1 is the maximum); conditions: HepG2 Attagene TRANS GAL4-LXRb reporter, mRNA
# Chain of Oxysterols receptor LXR-beta (Homo sapiens) (P55055 whole entry, looked up, the tested form may be a part): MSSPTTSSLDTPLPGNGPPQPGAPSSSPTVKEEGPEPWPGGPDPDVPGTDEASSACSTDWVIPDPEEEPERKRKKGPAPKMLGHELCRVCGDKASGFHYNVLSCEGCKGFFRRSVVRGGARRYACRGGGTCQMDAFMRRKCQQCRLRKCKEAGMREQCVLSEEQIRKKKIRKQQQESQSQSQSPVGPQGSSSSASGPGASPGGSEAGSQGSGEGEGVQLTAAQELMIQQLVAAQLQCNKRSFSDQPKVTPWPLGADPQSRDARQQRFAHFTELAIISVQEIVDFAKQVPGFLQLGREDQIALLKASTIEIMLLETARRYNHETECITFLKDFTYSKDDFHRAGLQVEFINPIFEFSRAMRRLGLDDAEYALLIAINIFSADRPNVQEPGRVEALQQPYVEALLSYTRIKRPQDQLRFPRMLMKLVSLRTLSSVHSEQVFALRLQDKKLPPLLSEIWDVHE
# Summary of the method: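 Cells: HepG2, transiently transfected with GAL4-UAS reporter units plus LXRb-Gal4 fusion. Treatment: 24 h. Detection: reporter mRNA by RT-PCR, 6-FAM labelling, HpaI digestion, capillary electrophoresis.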
# [3] = ATG_M_06_TRANS: Attagene TRANS-FACTORIAL HepG2 Assay for M06 Transcription Factor (Internal Marker) (AID 2282983; active = hit-call score of the fitted dose curve at least 0.9, where 1 is the maximum); conditions: HepG2 Attagene TRANS M06 internal marker reporter
# Summary of the method: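 Transfect HepG2 with MRTUs → dose compounds 24 h → isolate RNA, oligo(dT) RT → PCR with reporter primers → 6-FAM primer extension → HpaI digest → CE fragment analysis. Positive direction vs DMSO.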
# [4] = molecular target: Nuclear receptor subfamily 4 group A member 2 (Homo sapiens) (UniProt P43354); experiment: ATG_NURR1_TRANS: Attagene TRANS-FACTORIAL HepG2 Assay for human Nuclear Receptor Related Protein 1 (NURR1) (AID 2282985; active = hit-call score of the fitted dose curve at least 0.9, where 1 is the maximum); conditions: HepG2 Attagene TRANS reporter, mRNA readout
# Chain of Nuclear receptor subfamily 4 group A member 2 (Homo sapiens) (P43354 whole entry, looked up): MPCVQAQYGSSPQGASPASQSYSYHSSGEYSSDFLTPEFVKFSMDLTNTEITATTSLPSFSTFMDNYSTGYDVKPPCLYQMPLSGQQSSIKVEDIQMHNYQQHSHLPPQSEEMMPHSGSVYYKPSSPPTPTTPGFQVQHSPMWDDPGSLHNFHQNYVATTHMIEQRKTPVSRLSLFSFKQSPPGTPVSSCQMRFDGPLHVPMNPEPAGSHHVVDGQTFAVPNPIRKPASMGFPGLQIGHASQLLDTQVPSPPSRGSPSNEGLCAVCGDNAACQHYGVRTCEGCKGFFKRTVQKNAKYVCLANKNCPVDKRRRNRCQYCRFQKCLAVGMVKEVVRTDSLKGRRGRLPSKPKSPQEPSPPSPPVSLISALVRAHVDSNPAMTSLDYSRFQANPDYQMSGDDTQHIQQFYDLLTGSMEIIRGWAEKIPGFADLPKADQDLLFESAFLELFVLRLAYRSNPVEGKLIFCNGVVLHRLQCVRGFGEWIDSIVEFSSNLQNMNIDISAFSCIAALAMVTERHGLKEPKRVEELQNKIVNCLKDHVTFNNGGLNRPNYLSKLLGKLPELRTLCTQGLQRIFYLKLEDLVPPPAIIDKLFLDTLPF
# Summary of the method: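 Cells: HepG2, transiently transfected. Exposure: 24 h. Detection: fluorescence of labelled RT-PCR products separated by capillary electrophoresis; upward fit versus DMSO.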
# [5] = molecular target: Transcriptional activator Myb (Homo sapiens) (UniProt P10242); experiment: ATG_Myb_CIS: Attagene CIS-FACTORIAL HepG2 Assay for human Myeloblastosis (Myb) Proto-Oncogene Transcription Factor (AID 2282986); conditions: HepG2 Attagene CIS-FACTORIAL Myb reporter transcription; actives raise or lower the signal
# Chain of Transcriptional activator Myb (Homo sapiens) (P10242 whole entry, looked up): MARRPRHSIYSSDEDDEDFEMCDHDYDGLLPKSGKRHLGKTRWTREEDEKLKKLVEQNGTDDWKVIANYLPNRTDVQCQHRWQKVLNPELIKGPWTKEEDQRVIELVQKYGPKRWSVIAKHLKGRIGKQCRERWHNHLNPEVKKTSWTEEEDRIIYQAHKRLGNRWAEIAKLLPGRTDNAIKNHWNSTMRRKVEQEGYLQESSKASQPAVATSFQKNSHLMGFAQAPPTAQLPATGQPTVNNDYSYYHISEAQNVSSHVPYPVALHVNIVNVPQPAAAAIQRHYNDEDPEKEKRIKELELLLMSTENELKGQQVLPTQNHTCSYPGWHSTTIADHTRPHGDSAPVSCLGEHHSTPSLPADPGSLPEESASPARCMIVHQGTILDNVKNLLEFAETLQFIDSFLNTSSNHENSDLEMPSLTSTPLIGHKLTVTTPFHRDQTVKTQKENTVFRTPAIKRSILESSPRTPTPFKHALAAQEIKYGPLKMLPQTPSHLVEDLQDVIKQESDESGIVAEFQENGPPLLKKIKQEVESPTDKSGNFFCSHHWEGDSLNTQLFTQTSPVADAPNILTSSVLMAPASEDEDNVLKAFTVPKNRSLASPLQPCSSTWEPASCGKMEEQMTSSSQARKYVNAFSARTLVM
# Summary of the method: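 After 24 h of compound dosing, total RNA from transfected HepG2 cells is reverse-transcribed and the reporter sequences amplified, labeled and separated by capillary electrophoresis. Values come from bidirectional fitting against DMSO.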
# [6] = molecular target: Nuclear respiratory factor 1 (Homo sapiens) (UniProt Q16656); experiment: ATG_NRF1_CIS: Attagene CIS-FACTORIAL HepG2 Assay for human Nuclear Respiratory Factor 1 (NRF1) Orphan Gene (AID 2282987); conditions: HepG2 NRF1 cis-element reporter, Attagene multiplex; actives raise or lower the signal
# Chain of Nuclear respiratory factor 1 (Homo sapiens) (Q16656 whole entry, looked up): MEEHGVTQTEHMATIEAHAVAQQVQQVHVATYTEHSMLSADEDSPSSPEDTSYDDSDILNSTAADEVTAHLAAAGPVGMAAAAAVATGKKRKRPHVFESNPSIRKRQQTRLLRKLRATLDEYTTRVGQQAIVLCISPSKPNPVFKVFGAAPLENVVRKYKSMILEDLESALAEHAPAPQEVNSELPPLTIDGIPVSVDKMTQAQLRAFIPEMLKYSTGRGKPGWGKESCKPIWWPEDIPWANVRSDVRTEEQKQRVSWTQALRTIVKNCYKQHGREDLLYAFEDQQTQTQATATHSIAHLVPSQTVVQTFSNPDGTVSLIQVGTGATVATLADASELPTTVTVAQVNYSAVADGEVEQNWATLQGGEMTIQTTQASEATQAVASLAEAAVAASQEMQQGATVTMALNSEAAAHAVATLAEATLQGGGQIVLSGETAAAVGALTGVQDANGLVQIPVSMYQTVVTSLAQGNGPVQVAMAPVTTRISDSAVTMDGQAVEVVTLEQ
# Summary of the method: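 Measured: fluorescent reporter-specific RT-PCR products from transfected HepG2 cells, separated by capillary electrophoresis. Exposure lasted 24 h. Analysis used bidirectional curve fitting with DMSO as negative control.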
# [7] = molecular target: Myc proto-oncogene protein (Homo sapiens) (UniProt P01106); experiment: ATG_Myc_CIS: Attagene CIS-FACTORIAL HepG2 Assay for human Myelocytomatosis (Myc) Proto-Oncogene Transcription Factor (AID 2282990); conditions: HepG2, Attagene cis-reporter transcription factor activity; actives raise or lower the signal
# Chain of Myc proto-oncogene protein (Homo sapiens) (P01106 whole entry, looked up, the tested form may be a part): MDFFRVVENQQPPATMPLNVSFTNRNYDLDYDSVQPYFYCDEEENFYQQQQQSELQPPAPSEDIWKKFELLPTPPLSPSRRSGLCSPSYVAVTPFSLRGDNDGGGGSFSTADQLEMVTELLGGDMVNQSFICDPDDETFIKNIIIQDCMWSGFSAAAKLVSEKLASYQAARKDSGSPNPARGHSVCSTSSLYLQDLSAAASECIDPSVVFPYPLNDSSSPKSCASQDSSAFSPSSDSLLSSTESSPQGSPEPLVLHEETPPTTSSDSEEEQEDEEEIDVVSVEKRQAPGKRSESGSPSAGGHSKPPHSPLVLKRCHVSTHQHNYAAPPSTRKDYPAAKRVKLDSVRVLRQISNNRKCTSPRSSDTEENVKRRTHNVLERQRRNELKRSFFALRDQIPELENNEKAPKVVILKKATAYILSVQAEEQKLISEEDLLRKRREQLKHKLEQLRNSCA
# Summary of the method: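 After 24 h chemical treatment of HepG2 cells carrying multiplexed cis-regulated reporter constructs, reporter transcripts quantified by RT-PCR and capillary electrophoresis of fluorescent fragments. Gain or loss fitted against DMSO baseline.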
# [8] = ATG_NF_kB_CIS: Attagene CIS-FACTORIAL HepG2 Assay for human Nuclear Factor Kappa B (NF-kB) (AID 2282991); conditions: HepG2 Attagene cis-factorial NF-kB reporter mRNA; actives raise or lower the signal
# Summary of the method: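 Fluorescence of labelled RT-PCR products separated by capillary electrophoresis gives reporter mRNA levels from transfected HepG2 cells exposed 24 h; values are fitted in both directions relative to DMSO.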
# [9] = ATG_NRF2_ARE_CIS: Attagene CIS-FACTORIAL HepG2 Assay for human Nuclear Factor Erythroid 2 Related Factor 2 (NFR2) response to Antioxidant Response Elements (ARE) (AID 2282992); conditions: HepG2 Attagene ARE/NRF2 reporter, transcription factor activity; actives raise or lower the signal
# Summary of the method: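 HepG2 cells transiently transfected with multiplexed cis-regulated reporter transcription units measure endogenous transcription factor activity. Reporter mRNA at 24 h is quantified by RT-PCR, fluorescent labelling and capillary electrophoresis, with bidirectional fitting relative to DMSO.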
# [10] = ATG_Oct_MLP_CIS: Attagene CIS-FACTORIAL HepG2 Assay for human Octamer-Binding Transcription Factor (Oct) (AID 2282993); conditions: HepG2 Attagene cis-factorial Oct reporter, mRNA; actives raise or lower the signal
# Summary of the method: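 Read-out: reporter mRNA via RT-PCR plus capillary electrophoresis of 6-FAM-labelled fragments. Transiently transfected HepG2, 24 h exposure, endogenous TF activity on cis elements. Gain or loss of signal fitted relative to DMSO.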
# [11] = molecular target: Cellular tumor antigen p53 (Homo sapiens) (UniProt P04637); experiment: ATG_p53_CIS: Attagene CIS-FACTORIAL HepG2 Assay for human p53 Transcription Factor (AID 2282994); conditions: HepG2 p53 cis-element reporter, Attagene mRNA; actives raise or lower the signal
# Chain of Cellular tumor antigen p53 (Homo sapiens) (P04637 whole entry, looked up): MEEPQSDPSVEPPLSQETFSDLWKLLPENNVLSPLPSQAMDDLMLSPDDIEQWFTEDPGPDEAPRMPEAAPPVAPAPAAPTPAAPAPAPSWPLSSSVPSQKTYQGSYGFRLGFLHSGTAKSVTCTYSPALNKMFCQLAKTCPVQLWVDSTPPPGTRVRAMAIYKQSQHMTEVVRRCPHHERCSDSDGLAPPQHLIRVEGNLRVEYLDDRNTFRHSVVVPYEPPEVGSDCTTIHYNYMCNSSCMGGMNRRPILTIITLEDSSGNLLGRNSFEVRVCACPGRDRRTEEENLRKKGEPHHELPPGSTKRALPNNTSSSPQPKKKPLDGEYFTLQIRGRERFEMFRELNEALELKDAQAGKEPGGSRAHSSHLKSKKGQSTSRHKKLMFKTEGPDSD
# Summary of the method: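 HepG2 cells transiently transfected with multiplexed cis-regulated reporter transcription units read endogenous TF activity. After 24 h compound exposure, reporter mRNA was quantified by RT-PCR, fluorescent labelling, HpaI digestion and capillary electrophoresis; bidirectional fits versus DMSO baseline.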
# [12] = ATG_M_32_TRANS: Attagene TRANS-FACTORIAL HepG2 Assay for M32 Transcription Factor (Internal Marker) (AID 2282984; active = hit-call score of the fitted dose curve at least 0.9, where 1 is the maximum;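 also: transcript level of a background control reporter unit measured by RT-PCR and capillary electrophoresis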); conditions: HepG2 Attagene TRANS M32 internal marker reporter
# Summary of the method: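 Using transiently transfected HepG2 cells exposed to test chemicals for 24 h, reporter transcripts are converted to labelled cDNA fragments and quantified by capillary electrophoresis. DMSO defines the activity baseline.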
# [13] = ATG_NFI_CIS: Attagene CIS-FACTORIAL HepG2 Assay for human Nuclear Factor I (NFI) (AID 2282989); conditions: HepG2 cis-regulatory reporter, NFI response element transcription; actives raise or lower the signal
# Summary of the method: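 Read-out: reporter mRNA via RT-PCR plus capillary electrophoresis with fluorescence detection. Transiently transfected HepG2 (endogenous TF activity on cis promoters), 24 h compound exposure; gain or loss of signal fitted against DMSO.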
# [14] = molecular target: Hepatocyte nuclear factor 4-alpha (Homo sapiens) (UniProt P41235); experiment: ATG_HNF4a_TRANS: Attagene TRANS-FACTORIAL HepG2 Assay for human Hepatocyte Nuclear Factor 4 alpha (HNF4a) (AID 2282982; active = hit-call score of the fitted dose curve at least 0.9, where 1 is the maximum); conditions: HepG2 HNF4a transactivation reporter, mRNA readout
# Chain of Hepatocyte nuclear factor 4-alpha (Homo sapiens) (P41235 whole entry, looked up): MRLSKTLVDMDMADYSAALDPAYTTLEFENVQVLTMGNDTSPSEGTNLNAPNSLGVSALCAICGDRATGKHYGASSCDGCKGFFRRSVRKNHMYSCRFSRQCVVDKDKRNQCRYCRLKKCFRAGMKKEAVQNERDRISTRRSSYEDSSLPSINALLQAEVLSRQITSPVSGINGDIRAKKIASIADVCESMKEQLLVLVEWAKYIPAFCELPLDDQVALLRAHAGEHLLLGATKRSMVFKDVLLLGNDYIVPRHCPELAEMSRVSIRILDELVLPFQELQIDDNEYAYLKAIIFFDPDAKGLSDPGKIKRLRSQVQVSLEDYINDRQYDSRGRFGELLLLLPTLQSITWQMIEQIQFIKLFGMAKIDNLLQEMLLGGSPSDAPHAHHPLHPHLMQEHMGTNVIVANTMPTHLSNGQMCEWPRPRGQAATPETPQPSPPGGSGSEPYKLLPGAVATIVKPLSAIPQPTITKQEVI
# Summary of the method: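 Transfected HepG2 reporter cells are dosed for 24 h; reporter RNA is reverse-transcribed, amplified, fluorescently labelled and HpaI-digested before CE sizing. Positive-direction fit against DMSO.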
SMILES,outcome [1],outcome [2],outcome [3],outcome [4],outcome [5],outcome [6],outcome [7],outcome [8],outcome [9],outcome [10],outcome [11],outcome [12],outcome [13],outcome [14],AC50 [9],AC50 [10],AC50 [11]
Nc1ccc(S(=O)(=O)O)c(N)c1,inactive,inactive,inactive,inactive,inactive,inactive,inactive,inactive,inactive,inactive,inactive,,,,,,
Cc1ccc2ccccc2n1,inactive,inactive,,inactive,,inactive,inactive,inactive,inactive,inactive,inactive,inactive,inactive,,,,
CN1[C@@H]2CC(OC(=O)[C@H](CO)c3ccccc3)C[C@H]1[C@@H]1O[C@@H]12 (stereo partly drawn),inactive,inactive,inactive,,inactive,,inactive,,,inactive,inactive,,,,,,
CCCc1ccccc1O,inactive,,inactive,inactive,inactive,inactive,inactive,inactive,inactive,inactive,inactive,,inactive,,,,
Cc1ccc(C=O)s1,inactive,,,,inactive,inactive,inactive,inactive,inactive,inactive,inactive,inactive,inactive,,,,
CCCCCOC(=O)CCC,inactive,inactive,,,inactive,inactive,inactive,inactive,inactive,inactive,inactive,inactive,inactive,,,,
C=C(C)C1CCC(C)CC1O (stereo not drawn),,inactive,inactive,,inactive,inactive,inactive,,inactive,inactive,inactive,inactive,inactive,inactive,,,
CC(C)=CCC[C@](C)(O)[C@@H]1CC=C(C)CC1,inactive,,,inactive,inactive,inactive,inactive,inactive,inactive,inactive,inactive,,inactive,,,,
O=C1C(c2[nH]c3ccc(S(=O)(=O)O)cc3c2O)=Nc2ccc(S(=O)(=O)O)cc21,,inactive,inactive,,inactive,inactive,inactive,,inactive,inactive,inactive,inactive,inactive,,,,
CC(C)=CCC/C(C)=C/COC=O,,inactive,inactive,inactive,inactive,inactive,inactive,inactive,inactive,inactive,inactive,inactive,inactive,inactive,,,
C=COCCOCCOCCOC=C,,inactive,inactive,,inactive,inactive,inactive,inactive,inactive,inactive,inactive,,inactive,inactive,,,
CCCCCC(CO)CCC (stereo not drawn),,inactive,inactive,,inactive,inactive,inactive,,inactive,inactive,inactive,,inactive,,,,
C=C(C)C(=O)NCCCN(C)C,,inactive,,,inactive,inactive,inactive,inactive,inactive,inactive,inactive,,,inactive,,,
NCCCCCCN,,inactive,,inactive,inactive,inactive,inactive,inactive,inactive,inactive,inactive,inactive,,inactive,,,
OCCOc1cccc(OCCO)c1,,inactive,inactive,,inactive,inactive,inactive,inactive,inactive,inactive,,,,inactive,,,
NCCCN1CCOCC1,,inactive,inactive,,inactive,inactive,inactive,,inactive,inactive,,,inactive,,,,
C=CC(C)(CCC=C(C)C)OC=O (stereo not drawn),,inactive,inactive,,inactive,inactive,inactive,,,inactive,inactive,inactive,inactive,inactive,153 µM (active),,
COC(C)CCO (stereo not drawn),,inactive,inactive,,inactive,inactive,inactive,inactive,,,,,inactive,,63.3 µM (active),151 µM (active),162 µM (active)

# Source: PubChem BioAssay (EPA / NIEHS)
